Molecules are shown by their SMILES. Out of some 1,300 compounds screened, fewer than 10 were called active.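 The calls were made as follows: active = fitted half-maximal dose AC50 no more than ten times the top valid tested dose, with luminescence dropping as dose rises; inconclusive = poor fit, or flat fit with 30 to 70% inhibition; inactive = the rest, signal increases included.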 Not all results are given here.

The assay is described as follows: luciferase inhibitors in kinase-free ADP detection – biochemical, luminescence, cherry-pick, set 02, artefact control for Dyrk1A inhibitor project, dose response (AID 588348). The settings on record: ADP-Glo luciferase artifact assay, no Dyrk1A; series mostly up to 12 µM.
For the molecule `COc1c(O)cc2oc(-c3ccc(O)c(O)c3)cc(=O)c2c1O`, the molecule was called inactive.

For the molecule `CCN(CC)c1ccc(NC(=O)CCc2nnc3ccc(N4CCCCC4)nn23)c(C)c1`, the outcome was inactive.

Regarding `CCOC(=O)Cn1c(-c2cccnc2Cl)nc2ccccc21`, the molecule was classed as inactive.

On to `Cc1cc(/C=N/Nc2ccc([N+](=O)[O-])cn2)c(C)n1-c1cccc(C(=O)O)c1`, for which the result was inactive.

With `Cc1noc(C)c1-c1ccc2ncnc(NC(C)c3ccco3)c2c1` (configuration not stated), the molecule was called inactive.

Regarding `COc1ccc2c(Cl)c(C(=O)NCc3ccco3)sc2c1`, the molecule was classed as inactive.

Consider `Cc1cccc(-c2nc(Nc3ccc(O)cc3)c3ccccc3n2)c1`, for which the molecule was classed as inactive.

For the molecule `Oc1ccc(-c2nc3ccccc3nc2-c2ccc(O)cc2O)c(O)c1`, the call was inactive.

As to `Oc1ccc(-c2[nH]ncc2-c2nc3ccccc3s2)c(O)c1`, the outcome was inactive.

For the molecule `NC(=S)c1ccc(C(N)=S)o1`, the outcome was inactive.

For the molecule `Nc1nonc1-n1nnc(C(=O)N/N=C\c2ccncc2)c1CN1CCCCC1`, the molecule was classed as inactive.

`C=C(C)Cn1c(N2CCN(CC)CC2)nc2c1c(=O)[nH]c(=O)n2C`: the result was inactive.

Consider `Nc1nc(SCc2ccc([N+](=O)[O-])cc2)c2ncn(C3OC(CO)C(O)C3O)c2n1` (configuration not stated), for which the molecule was classed as inactive.

Consider `Nc1nc(NCCCN2CCOCC2)nc(Nc2ccccc2)c1[N+](=O)[O-]`, for which the outcome was inactive.

As for `Cc1ccc(/C=C(\C#N)C(=O)Nc2cccc3ncccc23)o1`, the outcome was inactive.

For `CC(=O)Oc1ccc2c(c1)C(=O)c1ccccc1C2=O`, the molecule was called inactive.

`CCc1cc2c(NC3CCCC3)ncnc2s1`: the outcome was inactive.

For `COc1ccc(S(=O)(=O)N(C)C[C@H]2Oc3ccc(NS(=O)(=O)c4cccs4)cc3CC(=O)N([C@H](C)CO)C[C@H]2C)cc1`, the molecule was called inactive.

On to `COc1ccc2oc(N)c(C=O)c(=O)c2c1`, for which the molecule was called inactive.

For the molecule `COc1ccc2[nH]c(C)c(CCN(Cc3cccs3)C(=S)Nc3ccccc3OC)c2c1`, the molecule was called inactive.

For the molecule `NS(=O)(=O)c1ccc(-c2ccc(/C=C3\SC(=O)NC3=O)o2)cc1`, the molecule was called inactive.

Consider `O=C(NC(Nc1nc2ccc([N+](=O)[O-])cc2s1)(C(F)(F)F)C(F)(F)F)c1ccccc1`, for which the molecule was called inactive.

In the case of `O=C1/C(=C/c2ccc3c(c2)OCO3)Oc2cc(OCC(=O)N3CC(O)C[C@H]3C(=O)O)ccc21` (some centres not stated), the call was inactive.

As to `CCOc1cc(/C=C2\SC(N3CCCCC3)=NC2=O)ccc1O`, the molecule was called inactive.

Consider `CCc1n[nH]c(=S)n1/N=C/c1c[nH]c2ccc(Br)cc12`, for which the outcome was inactive.

For `CC(=O)C1C(c2ccc(Cl)cc2)NC(=O)NC1(O)C(F)(F)F` (configuration not stated), the outcome was inactive.

As to `CC(=O)Nc1cccc(-c2cnc3ccccc3n2)c1`, the molecule was classed as inactive.

For `Oc1ccc(-c2csc(Nc3cccnc3)n2)cc1`, the molecule was classed as inactive.

`CCOCCCNC(=O)C(NC(=O)c1ccc(=O)[nH]c1)c1ccc(Cl)cc1` (configuration not stated): the molecule was called inactive.

Turning to `CN1c2ccc(C=O)c3c(C=O)ccc(c23)N(C)C1(C)C`, the molecule was classed as inactive.

`O=C1N=C(N2CCc3ccccc3C2)S/C1=C\c1ccc(O)cc1`: the result was inactive.

Consider `O=C(NCCc1ccccc1)C1CCN(S(=O)(=O)c2ccc(Br)s2)CC1`, for which the molecule was classed as inactive.

On to `CCn1c(NC(=O)c2ccccc2)c(-c2cccs2)c(=O)c2ccccc21`, for which the molecule was called inactive.

For the molecule `COc1cccc(C(=O)NNC(=O)/C=C/c2ccccc2)c1`, the molecule was called inactive.

For the molecule `C[C@@H]1O[C@@H](OC[C@H]2O[C@@H](Oc3c(-c4ccc(O)cc4)oc4cc(O)cc(O)c4c3=O)[C@H](O)[C@@H](O)[C@@H]2O)[C@H](O)[C@H](O)[C@H]1O`, the molecule was classed as inactive.

Take `Cc1noc(NS(=O)(=O)c2ccc(NC(=O)c3oc4ccc(F)cc4c3C)cc2)c1C`: the molecule was called inactive.

In the case of `COc1cc(O)c2c(=O)c3c(O)c(O)ccc3oc2c1OC`, the molecule was called inactive.

The record behind these values is PubChem BioAssay AID588348 (Broad Institute, 2011).
